Measurements from PubChem BioAssay (NCATS).
Inconclusive results are not listed. A number with no mark means an inactive call. Activity calls are given as the source filed them. The call rests on the fitted dose curve; in most records, active means well fitted activation curve with a large enough effect; inconclusive means small, poorly fitted or top-dose-only effect; inactive means no such curve, though single readings can be large or run the other way.

Biological target: Cellular tumor antigen p53 (Homo sapiens) (UniProt P04637)
Sequence (P04637 whole entry, looked up): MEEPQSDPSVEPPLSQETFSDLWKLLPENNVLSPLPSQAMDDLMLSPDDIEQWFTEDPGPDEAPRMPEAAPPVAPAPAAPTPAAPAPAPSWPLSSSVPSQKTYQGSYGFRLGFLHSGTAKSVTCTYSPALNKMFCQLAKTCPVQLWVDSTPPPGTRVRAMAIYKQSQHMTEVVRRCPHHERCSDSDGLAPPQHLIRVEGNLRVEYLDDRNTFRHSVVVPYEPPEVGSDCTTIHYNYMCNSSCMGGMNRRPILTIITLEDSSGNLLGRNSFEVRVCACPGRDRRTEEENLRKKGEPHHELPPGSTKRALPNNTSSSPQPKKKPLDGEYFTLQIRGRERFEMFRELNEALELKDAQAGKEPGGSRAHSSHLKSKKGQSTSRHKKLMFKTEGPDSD
Assay: Primary qHTS for small molecule compounds that upregulate eGFP-tagged delta133p53alpha (in N-terminal) cells. (AID 2060322); further: nearly all actives have a fitted effect of over 75% in size;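 on activation: cells pre-induced with doxycycline then dosed without doxycycline; series mostly up to about 56 µM; 0% = DMSO vehicle and 100% = reference activator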
Conditions: NCI-H358 eGFP-delta133p53alpha fluorescence, 24 h; activation: active compounds read high
How it was run: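 NCI-H358 cells pre-induced 24 h with 10 ng/ml doxycycline for eGFP-delta133p53alpha, plated dox-free and exposed 24 h at 37C to titrated compounds. Fixed, Hoechst-stained; gated GFP peak intensity by laser scanning cytometry, normalized to DMSO (0%) and 57.5 uM 5-azacytidine (100%).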
Potency means the concentration at half of the fitted maximal effect.

With CC1=CC(=O)[C@@H](O)[C@]2(C)C3[C@@H](O)[C@@H]4OC(=O)[C@@H]([C@H]4C)[C@]3(C)C(=O)C[C@@H]12 (some centres undefined) the Potency was 16.6 µM (active).
In the case of C=CC(C)(C)C12C=C(O)C(=O)N3/C(=C\c4cnc[nH]4)C(=O)NC31N(OC)c1ccccc12 (centres undefined), the Potency is reported as 4.65 µM (active).
For COC1CC(O[C@H]2CC[C@]3(C=O)C4CC[C@]5(C)[C@@H](C6=CC(=O)OC6)CC[C@]5(O)[C@@H]4CC[C@@H]3C2)OC(C)C1O[C@@H]1O[C@H](CO)[C@@H](O[C@@H]2O[C@H](CO)[C@@H](O)[C@H](O)[C@H]2O)[C@H](O)[C@H]1O (some centres undefined), the Potency was 3.21 µM (active).
With COC1CCCC(C)OC(=O)Cc2cc(O)cc(O)c2C(=O)C1 (centres undefined) the Potency was 16.6 µM (active).
CC(=O)OC[C@]12C[C@H](OC(=O)CC(C)C)C(C)=C[C@H]1O[C@@H]1[C@H](O)[C@@H](OC(C)=O)[C@@]2(C)[C@@]12CO2 was tested, and the Potency was 0.0828 µM (active).

Point of comparison: COC1CC(=O)C23C(=O)NC(CC(C)C)C2C(C)=C(C)C(OO)C3/C=C(\C)CCC(O)C1O (centres undefined), activation -4.58%. Against it:
- COC(=O)[C@@]12C(=O)C(C)C(=O)[C@]1(C)C(C)=C[C@H]1[C@]3(C=O)CC[C@H](OC(C)=O)C(C)(C)[C@H]3CC[C@@]12C (some centres undefined) — higher, 19.1%
- CN1C(=O)N(c2ccc(C#N)c(C(F)(F)F)c2)C(=O)[C@@]1(CO)c1ccccc1 — higher, -3.67%
- CCCCCCC1C(=O)O[C@H](C)[C@H](NC(=O)c2cccc(NC=O)c2O)C(=O)O[C@@H](C)[C@@H]1OC(=O)CC(C)C (some centres undefined) — lower, -5.67%
- COc1ccc(CN(C(=O)[C@@H](N)Cc2c(C)cc(C(N)=O)cc2C)[C@@H](C)c2ncc(-c3ccccc3)[nH]2)cc1C(=O)O — higher, 12.3%
- C=CCN1CCC2(C)c3cc(O)ccc3C[C@H]1[C@H]2C — lower, -5%
- C[C@]12CC[C@H]3[C@@H]([C@H](O)CC4=CC(=O)CC[C@@]43C)[C@@H]1CC[C@@H]2O — higher, -2.33%
- COC1=CC(=O)O[C@@H](/C=C/c2ccccc2)C1 — lower, -10.7%
- CCN1C[C@]2(COC)[C@H](O)C[C@H](OC)[C@]34[C@@H]5C[C@]6(O)[C@H](OC(=O)c7ccccc7)[C@@H]5[C@@](O)([C@H]([C@H](OC)[C@H]23)[C@@H]14)[C@@H](O)[C@@H]6OC — higher, 10.3%
- CC[C@@H]1C[C@H]2CC[C@H](O2)[C@H](C)C(=O)O[C@@H](C)C[C@@H]2CC[C@@H](O2)[C@@H](C)C(=O)O[C@H](C)C[C@H]2CC[C@H](O2)[C@H](C)C(=O)O[C@@H](C)C[C@@H]2CC[C@@H](O2)[C@@H](C)C(=O)O1 — lower, -13.7%
- CCC1=CC2CN3CCc4c([nH]c5ccccc45)[C@@](C(=O)OC)(C2)[C@@H]13 — higher, 6.11%
- COc1c(C(C)C)cc2c(c1O)[C@@]1(C(=O)O)CCCC(C)(C)C1CC2 (some centres undefined) — lower, -13%
- C=CC(C)(O)CC/C=C(\C)C(=O)O[C@H]1[C@H](O)[C@@H](CO)O[C@@H](OC(=O)[C@]23CCC(C)(C)CC2C2=CCC4[C@@]5(C)CC[C@H](O[C@@H]6O[C@H](CO[C@@H]7OC[C@H](O)[C@H](O)[C@H]7O[C@@H]7OC[C@@H](O)[C@H](O)[C@H]7O)[C@@H](O)[C@H](O)[C@H]6O)C(C)(C)C5CC[C@@]4(C)[C@]2(C)CC3)[C@@H]1OC1OC(C)C(O[C@@H]2OC[C@@H](O)[C@H](O[C@@H]3OC[C@@H](O)[C@H](O)[C@H]3O)[C@H]2O)C(O)C1O (some centres undefined) — lower, -6.87%
- CCC(C)(OC(C)=O)C(=O)O[C@H]1[C@H](OC(C)=O)C[C@@H]2[C@@](C)([C@@H]3C[C@H]4C=CO[C@H]4O3)[C@H](C)C[C@H](OC(C)=O)[C@@]2(COC(C)=O)[C@@]12CO2 (some centres undefined) — higher, -3.82%
- C[C@]12CC[C@H](O)C[C@@H]1CC[C@@H]1[C@@H]2CC[C@]2(C)[C@@H](C3=CC(=O)OC3)CC[C@]12O — higher, 7.63%
- COC[C@]12CN(C)C3C4[C@H](OC)[C@H]1C3(C(OC)C[C@H]2O)[C@H]1C[C@@]2(O)[C@H](OC(=O)c3ccccc3)[C@@H]1[C@]4(O)[C@@H](O)[C@@H]2OC (some centres undefined) — higher, -0.333%
- COC(=O)C1=COC(C)C2CN3CCC4(C(=O)Nc5ccccc54)C3CC12 (centres undefined) — higher, 11.5%
- C[C@]12CC[C@H](O[C@@H]3O[C@H](CO)[C@@H](O)[C@H](O)[C@H]3O)CC1=CC[C@@H]1C2CC[C@]2(C)[C@@H](C3=CC(=O)OC3)CC[C@]12O (some centres undefined) — higher, 0.763%
- CCN1C[C@]2(COC)CC[C@H](O)[C@@]34C5C[C@@H]6[C@@H](OC)C[C@@](OC(C)=O)(C5[C@@H]6OC(C)=O)[C@H]([C@H](OC)C23)[C@@H]14 (some centres undefined) — higher, 8.04%
